# Values joined by “and” are separate entries in the source; they are usually repeats but may differ in a detail not shown here. Identical values can stand only once. Unmarked numbers belong to inactive results. Results filed as inconclusive are left out. Entries that show only a call come without a potency. Active and inactive are the calls of the source. Unless noted, calls come from the whole dose curve; as a rule, active = well fitted curve in either direction with a large enough effect (not every such curve was filed as active); inconclusive = small, poorly fitted or top-dose-only effect, or another doubt; inactive = flat fitted curve, though single readings scatter.
# Legend:
# [1] = molecular target: Cytochrome P450 1A2 (Homo sapiens) (UniProt P05177); experiment: p450-cyp1a2 (AID 410; calls by dose curve; note: potency is the fitted concentration of half-maximal effect)
# Procedure, shortened: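 Inhibition was calculated relative to 57 uM furafylline (full inhibition). The reaction used human CYP1A2 at 20nM with Luciferin-ME at its Km, 100uM, driven by an NADPH-regenerating system for 60 min at room temperature.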
# [2] = Stat Signaling Pathway (AID 446); conditions: ME-180 SIE beta-lactamase reporter, IL-6 stimulated, 5 h; at 17.2 µM (top of the series) unless noted;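 note: ME-180 cervical cancer cells given 40 pM IL-6 alongside compound; SIE-controlled beta-lactamase reporter measured as 460/530 nm FRET emission ratio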
# Procedure, shortened: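 ME-180 cells carrying a SIE-driven beta-lactamase reporter are stimulated with 40 pM IL-6 for 5 h at 37C in the presence of compound. The 460/530 nm FRET substrate ratio is read after 2.5 h at RT. Data are normalised to 300 pM IL-6 and to 125 nM JAK inhibitor controls.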
# [3] = molecular target: Glucocorticoid receptor (Homo sapiens) (UniProt P04150); experiment: GR-EFC Redistribution (AID 451; calls by dose curve; note: potency is the fitted concentration of half-maximal effect); conditions: CHO-K1 GR-EFC translocation, beta-gal luminescence, 2 h
# Procedure, shortened: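 CHO-K1 cells stably expressing nuclear-localized β-gal enzyme acceptor and GR fused C-terminally to the enzyme donor fragment; ligand-driven nuclear translocation restores β-gal by complementation. Compounds titrated up to 46 uM final, 2 h at 37 °C; luminescence read.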
# [4] = molecular target: Mitogen-activated protein kinase 10 (Mus musculus) (UniProt Q61831); experiment: JNK3 AlphaScreen Assay (AID 530);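 note: kinase came from lysate of stimulated human HepG2 cells; signal reports phosphorylation of biotinylated GST-cJun 1-79 at Ser73 with 10 µM ATP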
# Procedure, shortened: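 JNK3 came from HepG2 lysates pre-activated with IL-1beta and TNF-alpha and phosphorylated biotinylated GST-cJun (1-79) at 10 uM ATP, pH 7.6, room temperature. Compounds were titrated. AlphaScreen signal used anti-phospho-cJun (Ser73) antibody.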
# [5] = molecular target: 3',5'-cyclic-AMP phosphodiesterase 4B (Homo sapiens) (UniProt Q07343); experiment: qHTS Assay for Inhibitors of PDE-IV (AID 607; active = well fitted activation curve with a large enough effect in the main read-out, with a control signal flat, not every such curve was filed as active)
# Procedure, shortened: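 HEK293 ACTOne cells with CNG channel (1000/well), endogenous PDE4; membrane potential dye, compounds up to 22.9 uM final. Fluorescence Ex 535/Em 590; RO 20-1724 (100 uM final) as reference.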
# [6] = Cell Viability - BJ (AID 421; calls by dose curve;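 note: potency is the fitted concentration of half-maximal effect; cells exposed to compound for 40 hours at 37 °C before readout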); conditions: BJ fibroblast viability, qHTS
# Procedure, shortened: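 Normal human BJ foreskin fibroblasts, 1500/well in complete medium, treated 40 hr at 37 °C. Cellular ATP by CellTiter-Glo luminescence; normalized to DMSO and 100 uM tamoxifen, AC50 from Hill fit.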
# [7] = Cell Viability - Jurkat (AID 426;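 active = dose-dependent loss of cell ATP signal giving a full or clear fitted curve, ranked by lower potency value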; note: potency is the fitted concentration of half-maximal effect); conditions: qHTS
# Procedure, shortened: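 Seed 5000 Jurkat E6-1 cells/well; add compound; incubate 40 hr at 37 °C; add CellTiter-Glo; wait 20 min at room temperature; read luminescence. Fit concentration-response with Hill equation for AC50.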
# [8] = Cell Viability - Hek293 (AID 427;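 active = compounds whose dose-response curve shows a full or clear partial loss of cell viability, called from curve shape rather than a numeric limit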;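 note: potency is the fitted concentration of half-maximal effect; cells exposed to compound for 40 hours at 37 °C before reading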); conditions: qHTS
# Procedure, shortened: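 HEK293 cells in complete medium were exposed to compound for 40 hr at 37 °C, then cellular ATP was read by CellTiter-Glo luminescence. Data were normalized to DMSO (basal) and 100 uM tamoxifen (100% inhibition), and AC50 came from Hill fits.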
# [9] = Cell Viability - HepG2 (AID 433; calls by dose curve;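 note: potency is the fitted concentration of half-maximal effect; potency for ATP loss meaning cytotoxicity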); conditions: qHTS
# Procedure, shortened: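 Read-out is luciferase-based quantitation of cellular ATP as a measure of viable HepG2 cells after 40 h treatment at 37 °C. Signal decrease is scaled between DMSO-only and 100 uM tamoxifen controls, with AC50 fitted by the Hill equation.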
# [10] = Cell Viability - MRC5 (AID 434; calls by dose curve;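 note: potency is the fitted concentration of half-maximal effect; potency reflects cytotoxicity seen as loss of intracellular ATP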); conditions: MRC5 lung fibroblast viability, qHTS
# Procedure, shortened: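 MRC5 normal human lung fibroblasts (1500/well) were treated with compounds for 40 hr at 37 °C in complete medium, and viable cells were measured as intracellular ATP by CellTiter-Glo luminescence. AC50 came from Hill fits, normalized to DMSO and 100 uM tamoxifen.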
# [11] = Cell Viability - SK-N-SH (AID 435; calls by dose curve;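 note: potency is the fitted concentration of half-maximal effect; compound exposure lasted 40 h at 37 °C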); conditions: SK-N-SH neuroblastoma cell viability qHTS
# Procedure, shortened: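 Luminescent ATP signal served as the viability read-out after 40 hours of compound treatment of human neuroblastoma SK-N-SH cells. Concentration-response data, scaled between DMSO and 100 uM tamoxifen, gave AC50 values by standard Hill modeling.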
# [12] = Cell Viability - N2a (AID 540; active = well fitted curve in the direction sought with a large enough effect; an effect the other way counts as inactive or inconclusive; note: nearly all actives have a fitted effect of over 45% in size); conditions: N2a mouse neuroblastoma cell viability; activity change, negative = cytotoxicity: at 92.2 µM (top of the series)
# Procedure, shortened: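 First, 1500 N2a cells per well incubate 5 hr at 37 °C; next, compounds are added and incubated 40 hr at 37 °C; finally CellTiter-Glo is added and luminescence read after 20 min, with AC50 derived by Hill modeling.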
# [13] = Cell Viability - HUV-EC-C (AID 542; active = well fitted curve in the direction sought with a large enough effect; an effect the other way counts as inactive or inconclusive; note: nearly all actives have a fitted effect of over 35% in size)
# Procedure, shortened: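 Decrease in cellular ATP, quantified by luciferase luminescence, reflects toxicity in normal human vascular endothelial HUV-EC-C cells given compound for 40 hr in complete culture medium. Values are AC50s from concentration-response curves.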
# [14] = Cell Viability - H-4-II-E (AID 543; active = well fitted curve in the direction sought with a large enough effect; an effect the other way counts as inactive or inconclusive; note: nearly all actives have a fitted effect of over 35% in size)
# Procedure, shortened: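 Here, cytotoxicity is measured in the rat hepatoma line H-4-II-E as loss of intracellular ATP after 40 hr compound treatment, detected by luciferase luminescence.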
# [15] = Cell Viability - SH-SY5Y (AID 544; active = well fitted curve in the direction sought with a large enough effect; an effect the other way counts as inactive or inconclusive; note: nearly all actives have a fitted effect of over 55% in size); conditions: SH-SY5Y neuroblastoma cell viability; viability change, negative = cytotoxic: at 92.2 µM (top of the series)
# Procedure, shortened: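 Cytotoxicity is scored as a concentration-dependent fall in intracellular ATP in human SH-SY5Y cells treated 40 hr in complete culture medium. Potency is expressed as AC50 from a Hill equation fit.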
# [16] = Cell Viability - Renal Proximal Tubule (AID 545; active = well fitted curve in the direction sought with a large enough effect; an effect the other way counts as inactive or inconclusive; note: nearly all actives have a fitted effect of over 40% in size)
# Procedure, shortened: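 Luminescent ATP signal (CellTiter-Glo) served as the viability read-out after 40 hr compound exposure of freshly isolated rat proximal tubule cells at 37 °C. Concentration-dependent ATP loss was fitted with the Hill equation to give AC50.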
# [17] = Cell Viability - Mesenchymal (AID 546; active = well fitted curve in the direction sought with a large enough effect; an effect the other way counts as inactive or inconclusive;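 note: cells exposed to compound for 40 hours before reading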)
# Procedure, shortened: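 Normal human renal glomerulus-derived kidney mesenchymal cells, 1000 per well in complete medium, were treated with compounds for 40 hr at 37 °C. Viability was read as intracellular ATP by CellTiter-Glo luminescence; AC50 values came from Hill-equation fits of qHTS concentration-response data.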
# [18] = Cellular Toxicity (caspase-3) HepG2 (AID 654; active = well fitted curve in the direction sought with a large enough effect; an effect the other way counts as inactive or inconclusive;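 note: cells exposed to compound for 16 hours before reading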)
# Procedure, shortened: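 qHTS, HepG2, 1500 cells/well, complete medium; cpd 16 h 37 °C; Caspase-Glo 3/7, 20 min RT; lum. Norm: DMSO vs 100 uM tamoxifen; AC50 Hill fit.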
# [19] = Cellular Toxicity (caspase-3) Jurkat (AID 655; active = well fitted curve in the direction sought with a large enough effect; an effect the other way counts as inactive or inconclusive;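 note: cells exposed to compound for 16 h at 37 °C before reading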)
# Procedure, shortened: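 5000 Jurkat cells/well; compound 16 hr, 37 °C; Caspase-Glo 3/7 added, 20 min RT; luminescence read. Norm: DMSO = 0%, tamoxifen 100 uM = 100%. AC50, Hill model.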
# [20] = AP1 Signaling Pathway (AID 357); conditions: ME-180 (cervical carcinoma) AP-1-bla reporter, EGF-induced, beta-lactamase ratio, 5 h; at 17.2 µM (top of the series) unless noted;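 note: ME-180 reporter cells stimulated with EGF at its EC50 level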
# Procedure, shortened: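 A ratiometric CCF4 readout (405 nm excitation; 460 and 530 nm emission) quantified AP-1-driven beta-lactamase in ME-180 cells after 5 h with compound and EC50 EGF; AC50 values were derived for activators and inhibitors.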
# Sequence of Cytochrome P450 1A2 (Homo sapiens) (P05177 whole entry, looked up): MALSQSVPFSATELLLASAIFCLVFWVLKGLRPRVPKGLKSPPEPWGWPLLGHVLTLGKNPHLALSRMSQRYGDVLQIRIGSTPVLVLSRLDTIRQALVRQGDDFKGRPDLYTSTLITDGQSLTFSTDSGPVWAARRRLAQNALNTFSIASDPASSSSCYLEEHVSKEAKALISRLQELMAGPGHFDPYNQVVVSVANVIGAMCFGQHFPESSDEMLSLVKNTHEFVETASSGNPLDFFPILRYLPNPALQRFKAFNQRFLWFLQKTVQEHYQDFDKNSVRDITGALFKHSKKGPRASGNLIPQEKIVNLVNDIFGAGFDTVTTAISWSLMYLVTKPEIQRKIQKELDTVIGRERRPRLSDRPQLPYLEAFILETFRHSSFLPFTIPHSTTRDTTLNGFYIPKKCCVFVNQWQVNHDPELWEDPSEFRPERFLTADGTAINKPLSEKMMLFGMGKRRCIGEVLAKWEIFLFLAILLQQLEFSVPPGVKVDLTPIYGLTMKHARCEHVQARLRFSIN
# Sequence of Glucocorticoid receptor (Homo sapiens) (P04150 whole entry, looked up, the tested form may be a part): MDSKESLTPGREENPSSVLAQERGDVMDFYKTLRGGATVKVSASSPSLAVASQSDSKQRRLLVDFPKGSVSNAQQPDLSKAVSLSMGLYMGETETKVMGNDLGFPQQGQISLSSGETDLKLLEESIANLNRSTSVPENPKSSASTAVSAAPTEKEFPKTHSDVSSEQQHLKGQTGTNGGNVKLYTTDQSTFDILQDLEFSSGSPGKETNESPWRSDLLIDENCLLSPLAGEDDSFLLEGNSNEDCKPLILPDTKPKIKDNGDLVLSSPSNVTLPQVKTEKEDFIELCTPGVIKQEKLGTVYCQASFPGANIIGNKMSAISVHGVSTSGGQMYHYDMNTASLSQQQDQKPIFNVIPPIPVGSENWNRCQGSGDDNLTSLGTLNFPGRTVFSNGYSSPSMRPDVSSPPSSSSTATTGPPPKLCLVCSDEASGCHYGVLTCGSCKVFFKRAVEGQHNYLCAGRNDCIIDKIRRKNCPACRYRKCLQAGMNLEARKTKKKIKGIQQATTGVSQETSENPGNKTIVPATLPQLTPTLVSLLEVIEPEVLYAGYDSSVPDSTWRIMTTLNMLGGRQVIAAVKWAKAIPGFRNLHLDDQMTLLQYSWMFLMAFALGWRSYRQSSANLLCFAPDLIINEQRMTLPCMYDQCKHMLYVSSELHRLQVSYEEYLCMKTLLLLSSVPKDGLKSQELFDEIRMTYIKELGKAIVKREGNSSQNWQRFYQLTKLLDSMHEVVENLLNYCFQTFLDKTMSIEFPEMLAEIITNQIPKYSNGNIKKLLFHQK
# Sequence of 3',5'-cyclic-AMP phosphodiesterase 4B (Homo sapiens) (Q07343 whole entry, looked up): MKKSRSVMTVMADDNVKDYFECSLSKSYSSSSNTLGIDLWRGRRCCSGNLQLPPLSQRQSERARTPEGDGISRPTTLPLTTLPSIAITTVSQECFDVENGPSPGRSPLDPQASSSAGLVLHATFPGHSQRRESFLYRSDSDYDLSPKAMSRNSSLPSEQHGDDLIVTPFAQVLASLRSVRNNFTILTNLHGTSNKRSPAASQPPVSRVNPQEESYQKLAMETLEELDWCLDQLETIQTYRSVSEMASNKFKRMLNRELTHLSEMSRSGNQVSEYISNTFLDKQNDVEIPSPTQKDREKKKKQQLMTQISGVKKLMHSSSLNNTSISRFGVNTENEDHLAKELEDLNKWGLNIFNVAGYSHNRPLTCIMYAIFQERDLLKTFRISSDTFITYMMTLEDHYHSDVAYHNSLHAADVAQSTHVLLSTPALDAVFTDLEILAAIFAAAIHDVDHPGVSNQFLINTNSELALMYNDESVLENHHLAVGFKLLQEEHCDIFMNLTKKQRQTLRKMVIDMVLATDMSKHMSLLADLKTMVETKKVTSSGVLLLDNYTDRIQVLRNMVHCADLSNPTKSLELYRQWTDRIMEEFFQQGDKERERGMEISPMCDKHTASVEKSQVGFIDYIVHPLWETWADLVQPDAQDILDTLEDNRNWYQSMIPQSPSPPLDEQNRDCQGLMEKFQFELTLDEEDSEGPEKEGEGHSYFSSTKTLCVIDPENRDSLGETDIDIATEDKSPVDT
smiles,measurement,setting,value
Cc1cccc(N(C)C(=S)Oc2ccc3ccccc3c2)c1,Potency,[1],2.51 µM (active)
same,"activity, negative = inhibition",[2],4.85% and -13.1%
same,Potency,[3],> 20.6 µM
NC(=O)c1cccc(N)c1,Potency,[1],15.8 µM (active)
same,"activity, negative = inhibition",[2],1.75% [at 38 µM]
same,Potency,[3],> 46 µM
same,Potency,[4],inactive
same,outcome,[5],inactive
COc1cnc(NS(=O)(=O)c2ccc(N)cc2)nc1,Potency,[1],inactive
same,"activity, negative = inhibition",[2],-4.71%
same,Potency,[3],> 20.6 µM
same,Potency,[4],inactive
same,outcome,[5],inactive
CCOC(=O)c1ccc(OC(=O)CCCCCN=C(N)N)cc1,Potency,[1],12.6 µM (active) and 15.8 µM (active)
same,"activity, negative = inhibition",[2],-23.2%
same,Potency,[4],inactive
same,outcome,[5],inactive
CCn1cc(C(=O)O)c(=O)c2cc(F)c(N3CCNCC3)nc21,Potency,[1],inactive
same,"activity, negative = inhibition",[2],4.75% and 1.14%
same,Potency,[4],inactive
same,outcome,[5],inactive
Cc1nnc(NS(=O)(=O)c2ccc(N)cc2)s1,Potency,[1],inactive
same,Potency,[6],> 92 µM
same,Potency,[7],> 92 µM
same,Potency,[8],> 92 µM
same,Potency,[9],> 92 µM
same,Potency,[10],> 92 µM
same,Potency,[11],> 92 µM
same,"activity, negative = inhibition",[2],0.539% and 1.42%
same,Potency,[4],inactive
same,Potency,[12],inactive
same,Potency,[13],inactive
same,Potency,[14],inactive
same,Potency,[15],inactive
same,Potency,[16],inactive
same,Potency,[17],inactive
same,outcome,[5],inactive
same,Potency,[18],inactive
same,outcome,[19],inactive
CCCCOc1ccc(CC(=O)NO)cc1,Potency,[1],1.58 µM (active)
same,"activity, negative = inhibition",[2],-9.96% and -7.15%
same,Potency,[3],> 20.6 µM
same,Potency,[4],inactive
N[C@@H](Cc1ccc(O)c(O)c1)C(=O)O,Potency,[1],inactive
same,"activity, negative = inhibition",[2],4.83%
same,Potency,[3],> 46 µM and > 20.6 µM
same,Potency,[4],inactive
same,outcome,[5],inactive
COC(=O)Nc1nc2ccc(C(=O)c3ccccc3)cc2[nH]1,Potency,[1],3.98 µM (active)
same,"activity, negative = inhibition",[2],-12.3% and -12%
same,Potency,[3],> 20.6 µM
same,Potency,[4],inactive
same,outcome,[5],inactive
Cc1ncc([N+](=O)[O-])n1CCO,Potency,[1],inactive
same,Potency,[6],> 92 µM
same,Potency,[7],> 92 µM
same,Potency,[8],> 92 µM
same,Potency,[9],> 92 µM
same,Potency,[10],> 92 µM
same,Potency,[11],> 92 µM
same,"activity, negative = inhibition",[2],4.79% and 0.586%
same,Potency,[4],inactive
same,Potency,[12],inactive
same,Potency,[13],inactive
same,Potency,[14],inactive
same,Potency,[15],inactive
same,Potency,[16],inactive
same,Potency,[17],inactive
same,outcome,[5],inactive
same,Potency,[18],inactive
same,outcome,[19],inactive
CCCOc1ccc(C(=O)OCCN(CC)CC)cc1N,Potency,[1],5.01 µM (active)
same,"activity, negative = inhibition",[2],1.44%
same,Potency,[3],> 20.6 µM
same,Potency,[4],inactive
same,outcome,[5],inactive
COc1cc(NS(=O)(=O)c2ccc(N)cc2)nc(OC)n1,Potency,[1],inactive
same,"activity, negative = inhibition",[2],9.03% and -4.46%
same,Potency,[3],> 20.6 µM
same,Potency,[4],inactive
same,outcome,[5],inactive
COC(=O)Nc1nc2ccc(Sc3ccccc3)cc2[nH]1,Potency,[1],0.794 µM (active)
same,"activity, negative = inhibition",[2],1.46% and -3.37%
same,Potency,[3],> 20.6 µM
same,Potency,[4],inactive
same,outcome,[5],inactive
NC(N)=NC(N)=NCCc1ccccc1,"activity change, negative = inhibition",[20],5.09% and 3.64%
same,Potency,[7],> 92 µM
same,Potency,[8],> 92 µM
same,Potency,[10],> 92 µM
same,Potency,[11],> 92 µM
same,"activity, negative = inhibition",[2],9.3% and 14.4%
same,Potency,[3],> 20.6 µM
same,Potency,[4],inactive
same,"activity change, negative = cytotoxicity",[12],-109% (active)
same,Potency,[13],inactive
same,Potency,[15],inactive
same,Potency,[16],inactive
same,Potency,[17],inactive
same,outcome,[5],inactive
same,Potency,[18],inactive
same,outcome,[19],inactive

# Source: PubChem BioAssay (NCATS)
